Results on 46 compounds are retold here after ChEMBL document CHEMBL3988442, “University of Dundee, Small-Polar-MMV Screening Library” (2021).

Structures are written as SMILES. In all, about 66,000 compounds went through this assay and about 960 (1.5%) showed an effect of 50% or more. This excerpt belongs to a sample that is enriched for strong results.

For the test, the system named is Trypanosoma brucei. Briefly: Trypanosoma brucei 72 hour study. The class given is functional, organism-based. More on the design: scale not given: in the data most compounds retested in dose-response had high values.

`CS(=O)(=O)N1CCC2(CC1)CN(CC1CCOC1)c1ccccc12.O=C(O)C(F)(F)F` (configuration not stated): the “Percent Effect” value (30.3 µM, […]) is 18.78%. Take `COc1c(C)cnc(CN(C)C2CCOC3(CCOCC3)C2)c1C` (configuration not stated): for the setting “30 µM, 30.03 µM”, the “Percent Effect” value is listed as -25.65%.

Turning to `Cc1cccc(CN(Cc2ccc(C)o2)C2CC(C)(C)NC(C)(C)C2)n1.O=C(O)CC(O)(CC(=O)O)C(=O)O`, the “Percent Effect” value (30.3 µM, […]) is on record as 14.76%. Still for that read-out and setting: the value for `CN(C)C[C@@H]1CCC[C@@H]2CN(c3nccc(C(F)(F)F)n3)C[C@@H]21.O=C(O)C(F)(F)F` was 99.5%. Regarding `COCCN1CCC2(CC1)CC(NC(=O)CC1CC1)c1ccccc1O2.O=C(O)C(F)(F)F` (configuration not stated), for the setting “30.3 µM, […]”, the “Percent Effect” value was -15.57%. On the same count and under the same terms, the value for `COc1ccc(C(=O)NC[C@H]2COCc3nc4cc(C)ccc4n32)cc1` was 101.3%.

Consider `COc1ccc(OCCc2sc(C3(O)CCCNCC3)nc2C)cc1.Cl` (configuration not stated), for which the “Percent Effect” value (30.3 µM, […]) is reported as 34.01%.

Turning to `CCOc1cc(CNC(=O)c2cnn(CC)c2C(F)(F)F)ccn1`, under “30 µM, 30.03 µM”, the “Percent Effect” value amounted to 1.219%.

As for `CNC(=O)c1ccc(CN(C)C(=O)Nc2nnc(C(C)C)s2)cc1`, the “Percent Effect” value (30 µM, 30.03 µM) is 1.168%. On the same count and under the same terms, the value for `O=C(Nc1ccccn1)NC1CCN(c2ccccc2OC(F)F)C1` (configuration not stated) was -33.53%. Still for that read-out and setting: for `C[C@@H]1CN(CCOc2ccc(Cl)cc2)CC[C@@]1(O)C1CCOCC1` the value was -42.79%; for `CCC1CN(C(=O)c2csc3nc(-c4ccc(Cl)cc4)cn23)CCN1` (configuration not stated), 66.56%. For the compound `CCC1c2ccc(C)n2CCN1C(=O)Cn1cnc2sc(C)cc2c1=O` (configuration not stated), the “Percent Effect” value (30.3 µM, […]) came to 55.61%. As for `CC(C)c1nn(C)cc1CNCc1cccnc1N(C)C.Cl`, for the setting “30 µM, 30.03 µM”, the “Percent Effect” value is recorded as -46.74%. On the same count and under the same terms, for `CCS(=O)(=O)c1ccccc1N1CCC(NC(=O)NC2CCCC2)CC1` the value was 7.94%. As for `O=C(Nc1cc(CCC2CCN(CCO)CC2)ccn1)c1ccccn1`, the “Percent Effect” value (30.3 µM, […]) came to 100.1%. As for `COc1ccnc(N2CCc3ccc(OC(F)F)cc3C2)n1`, the “Percent Effect” value (30.3 µM, […]) was 7.96%. Take `Cc1occc1C(=O)NCC(=O)NCCCOc1ccc(F)cc1`: the “Percent Effect” value (30 µM, 30.03 µM) is -42.11%. Same read-out and setting: the value for `COc1cc(-c2nc3c([nH]2)CCCNC3=O)cc(OC)c1OC` was -56.65%; that for `COc1c(C)cnc(CN(C)C2CCCCC2)c1C` was 75.58%; that for `CC(C)CC(=O)N1CC[C@H]2N(C)CC[C@@]2(C(=O)Nc2ccccc2)CC1.O=C(O)C(F)(F)F` was -17.6%.

As to `Cc1cccc(-c2cc(-c3c(C)nn(CCO)c3C)c(C#N)c(N)n2)c1`, the “Percent Effect” value (30.3 µM, […]) was 57.96%. Take `CC(=O)N1CCC(c2n[nH]cc2-c2ccnc(N)c2)C1` (configuration not stated): the “Percent Effect” value (30.3 µM, […]) is given as -2.575%.

With `Cc1cc(-c2cnc(NCc3ccncc3)nc2C(C)C)on1`, the “Percent Effect” value (30.3 µM, […]) is recorded as 23.52%. `CNS(=O)(=O)Cc1ccc(CNC(=O)c2ccccn2)cc1`: the “Percent Effect” value by setting is: (30.3 µM, […]) -17.29%; (10 mM, 10 mM as filed; unlikely as a test dose) -30.84%. With `Fc1cccc(N2CCCC3(CN(Cc4cccnc4)CCO3)C2)c1.O=C(O)C(F)(F)F.O=C(O)C(F)(F)F.O=C(O)C(F)(F)F` (configuration not stated), the “Percent Effect” value (30.3 µM, […]) is reported as 86.99%. On to `O=S(=O)(NCCc1nc(-c2cccnc2)n[nH]1)NCc1ccccc1`, for which the “Percent Effect” value (30.3 µM, […]) is on record as -84.2%. Turning to `COc1ccc(C(=O)C2CCCN(c3cc(OC)ncn3)C2)c(C)c1` (configuration not stated), the “Percent Effect” value (30.3 µM, […]) was 25.96%. Regarding `Cc1nc(N)nc(C)c1CC(=O)NCc1ccc2nonc2c1`, the “Percent Effect” value (30 µM, 30.03 µM) is given as -40.59%. In the case of `CCCN(C(=O)c1cnccn1)c1nc2c(s1)CCc1c-2cnn1C`, where the note is “30.3 µM, […]”, the “Percent Effect” value turned out to be 47.96%. Still for that read-out and setting: the value for `Cc1csc(C(Cc2ccsc2)NC(=O)CN(C)Cc2ccccn2)n1.Cl` (configuration not stated) was 18.37%. Take `O=C(Nc1ccccc1Cl)N1CCN(CC2CC2)[C@@H]2CS(=O)(=O)C[C@@H]21`: under “30 µM, 30.03 µM”, the “Percent Effect” value is given as -39.32%. On to `Cn1ccc2c(C(=O)N3CCN(C(=O)C4CCCC4)CC3)cccc21`, for which the “Percent Effect” value (30.3 µM, […]) is given as -0.9219%. On the same count and under the same terms, for `Cl.Cl.Cn1nc(C2CNCCO2)cc1CCOc1ccc(Cl)cc1` (configuration not stated) the value was 53.46%. Take `CN(C)CC1COCCN1C(=O)C1(c2cccs2)CCCC1.O=CO` (configuration not stated): where the note is “30.3 µM, […]”, the “Percent Effect” value amounted to 99.83%. As for `COc1ccccc1CCN1CCCC(CN(C)Cc2c[nH]c(C)n2)C1` (configuration not stated), for the setting “30 µM, 30.03 µM”, the “Percent Effect” value is 9.173%. Consider `CCn1ccnc1CN1CCCC1C(=O)Nc1nccs1` (configuration not stated), for which the “Percent Effect” value (30.3 µM, […]) is on record as 4.608%. For the compound `CC(C)OCCCN(Cc1ccncc1)Cc1cc(F)ccc1F.Cl`, the “Percent Effect” value (30.3 µM, […]) is -3.291%. Same read-out and setting: for `O=C(O)C(F)(F)F.c1cnc(N2CCO[C@H]3CN(CC4CCOC4)C[C@H]32)cn1` (some centres not stated) the value was -89.28%. As to `Cl.c1cc(CNc2cnc(C3CCCN3)cn2)ccn1` (configuration not stated), the “Percent Effect” value (30.3 µM, […]) turned out to be -6.296%.

As to `CN1CCc2c(C#N)c(NCc3cccnc3)n3cnnc3c2C1.Cl`, for the setting “30 µM, 30.03 µM”, the “Percent Effect” value worked out at -8.696%. On to `CC(C)NC(=O)Cn1ccc2c(Cl)cccc21`, for which the “Percent Effect” value (30 µM, 30.03 µM) was -29.64%.

Take `O=C(NC1CCCC1)C1Cc2nc(-c3ccsc3)sc2N1CC1CC1` (configuration not stated): the “Percent Effect” value (30.3 µM, […]) stood at 33.5%.

For `CCOCC1CN(c2ccncn2)Cc2cnn(CC)c21.O=C(O)C(F)(F)F.O=C(O)C(F)(F)F` (configuration not stated), the “Percent Effect” value (30 µM, 30.03 µM) was 24.08%.

Consider `Cc1nc(C)c(C(=O)N2Cc3ccccc3OCC2CN(C)C)o1.Cl.Cl` (configuration not stated), for which the “Percent Effect” value (30.3 µM, […]) is -20.04%. With `Cc1nnc(CN2CCCC(CCc3ccccc3C(F)(F)F)C2)o1` (configuration not stated), the “Percent Effect” value (30.3 µM, […]) is given as 32.35%.
